This is a sample that favours compounds with a hit; in the whole collection about 1.8% have one here.
LYPLA1 inh: LYPLA1 (human) inhibition in PME1 counter-screen; O75608; recombinant LYPLA1, FP-Rh probe fluorescence polarization; inhibition, % at 5.9 µM; hit rate 0.16% among 320,000;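 active = inhibition above the mean of all tested compounds plus 3 SD, set per campaign, cut at about 14% in these data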;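 also: inhibitors block serine hydrolase probe labeling of LYPLA1 so polarization falls; 0% = enzyme with DMSO and 100% = wells lacking LYPLA1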
Fam108B counter: Fam108B inhibition, counter-screen for RBBP9 inhibitors | inhibition, % at 9.51 µM | hit rate 0.33% among 300,000 | recombinant Fam108B, FP-Rh probe fluorescence polarization | AID 1947;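 active = inhibition above the screen mean inhibition plus 3 SD, computed separately per campaign, cut at about 18% in these data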;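 also: inhibitors lower polarization as less probe binds the enzyme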
GSTO1 inh: counter-screen for RBBP9 inhibitors: inhibitors of human GSTO1; recombinant GSTO1, activity-based probe fluorescence polarization; hit rate 1.1% among 300,000; inhibition, % at 5.96 µM; AID 1974;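 active = inhibition above the campaign mean inhibition plus 3 SD, cut at about 35% in these data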;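 also: 0% = GSTO1-1 with DMSO and 100% = wells lacking GSTO1-1 enzyme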
PAD4 FP inh: blocks human protein arginine deiminase 4; Q9UM07; recombinant PAD4, RCA probe fluorescence polarization; inhibition, % at 6.36 µM; hit rate 0.41% among 330,000; AID 485272;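 active = percent inhibition above a cutoff equal to the mean of all tested compounds plus 3 SD, cut at about 15% in these data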;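 also: 0% = PAD4 with RCA probe and DMSO and 100% = probe without PAD4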
PME-1 primary: PME-1 (human) inhibition | Q9Y570 | recombinant PME-1, FP-Rh probe fluorescence polarization | hit rate 0.53% among 320,000 | inhibition, % at 5.9 µM | AID 2130;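 active = inhibition above the campaign mean of all compounds plus 3 SD, cut at about 26% in these data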;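 also: competitive labeling of PME-1 active site by serine hydrolase directed probe; 0% = PME-1 with DMSO and 100% = wells lacking PME-1 enzyme; inhibitors block probe labeling so polarization falls and inhibition rises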
Target sequence (Q9Y570 whole entry, looked up): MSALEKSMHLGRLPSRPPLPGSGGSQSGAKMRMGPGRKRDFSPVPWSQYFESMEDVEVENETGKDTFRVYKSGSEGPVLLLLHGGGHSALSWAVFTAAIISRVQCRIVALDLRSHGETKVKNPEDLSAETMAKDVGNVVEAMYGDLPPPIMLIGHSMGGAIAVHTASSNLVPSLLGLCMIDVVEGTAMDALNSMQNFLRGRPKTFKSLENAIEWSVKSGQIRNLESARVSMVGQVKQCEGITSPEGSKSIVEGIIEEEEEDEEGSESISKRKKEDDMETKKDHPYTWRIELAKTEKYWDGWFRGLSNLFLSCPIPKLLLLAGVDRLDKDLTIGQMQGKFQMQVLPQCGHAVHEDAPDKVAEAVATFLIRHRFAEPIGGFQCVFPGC
LYPLA2 counter: blocks human lysophospholipase 2, a PME1 counter-screen; O95372; recombinant LYPLA2, FP-Rh probe fluorescence polarization; AID 2177; hit rate 0.38% among 320,000; inhibition, % at 5.9 µM;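 active = inhibition above the screen-wide mean plus 3 SD, limit set per campaign, cut at about 26% in these data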;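 also: 0% = LYPLA2 with DMSO and 100% = wells lacking LYPLA2 enzyme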
LYPLA2 conf: counter-screen for PME1 inhibitors: confirmation of human LYPLA2 inhibitors; hit rate 72% among 1,100; recombinant LYPLA2, FP-Rh probe fluorescence polarization; shares compounds with LYPLA2 counter; inhibition, % at 5.9 µM;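 active = mean inhibition across replicates above the hit cutoff set in the primary screen, cut at about 26% in these data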;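 also: blocked labeling of the enzyme by serine hydrolase FP-Rh probe lowers polarization; 0% = enzyme with DMSO and 100% = wells lacking LYPLA2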
LYPLA2 ABPP: inhibitors of human LYPLA2 | shares compounds with LYPLA2 counter | rhLYPLA2 in mouse brain proteome, gel ABPP FP-Rh | inhibition, % at 20 µM | hit rate 30% among 150 | AID 652029;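 active = inhibition of LYPLA2 enzyme probe labeling above about 50%, limit read from the data; inactive = inhibition below that limit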;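 also: loss of FP-Rh probe labeling of the LYPLA2 gel band measured as band density; 0% = DMSO only control band and 100% = blank gel background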
An asterisk follows results filed as active; x = no result shown.

SMILES | LYPLA1 inh | Fam108B counter | GSTO1 inh | PAD4 FP inh | PME-1 primary | LYPLA2 counter | LYPLA2 conf | others
O=C(c1ccccn1)N1CCN(c2ccc(C(F)(F)F)cn2)CC1 | -0.2 | 3.5 | -3.9 | -2.5 | -2.5 | 3.0 | x
COC(=O)c1ccc(NC(=O)C(=O)N2CCN(C(=S)Nc3ccc(OC)cc3)CC2)cc1 | -2.4 | 3.2 | 3.1 | -3.1 | -9.7 | 42.1* | 57.8*
C=CCOc1ccccc1CN(CCc1ccccc1)C(=O)c1cccc(S(C)(=O)=O)c1 | 2.6 | -2.7 | 2.8 | -1.3 | 10.0 | 3.2 | x
Nc1nc(CSc2nc3ccccc3s2)nc(Nc2ccccc2)n1 | -15.5 | -14.3 | -6.8 | 6.0 | -56.8 | -18.8 | x
COc1ccc(CCn2c(C)cc(C(=O)COC(=O)c3cnccn3)c2C)cc1 | 1.7 | 2.8 | 25.5 | -7.3 | 5.1 | 42.8* | 40.6*
Cc1ccc(NC(=O)Cn2c([N+](=O)[O-])cnc2C)cc1Cl | -2.0 | 1.4 | -4.0 | -4.8 | 5.4 | 57.0* | 51.0* | LYPLA2 ABPP=67.0*
CCCCCCCCCCCCCCCC[n+]1cccc2ccccc21 | 7.9 | 12.6 | 7.5 | 7.0 | 9.2 | 32.5* | 57.2*
COc1cccc(C(=O)N2CCN(c3ccccn3)CC2)c1 | 0.8 | -3.1 | -8.7 | -4.6 | -2.0 | -3.6 | x
COc1ccc(Cl)cc1NC(=O)c1noc(C)c1[N+](=O)[O-] | -0.7 | 1.8 | 18.3 | -1.4 | 3.1 | 28.2* | 35.9*
CC(=O)N1c2ccc(S(=O)(=O)N(C)CC(=O)Nc3cccc(C)c3)cc2CC1C (configuration not stated) | 0.5 | -1.5 | -0.8 | -0.2 | -1.8 | 7.3 | x
O=C1N=C(N2CCN(c3ccccc3)CC2)S/C1=C/c1cccs1 | 2.6 | -1.0 | 5.8 | 3.1 | 6.3 | 33.6* | 38.2*
Cc1ccc(NC(=O)CSC(C)c2nc3ccccc3c(=O)[nH]2)cc1 (configuration not stated) | -1.2 | -4.9 | -5.2 | -9.6 | 3.8 | -0.7 | x
Cc1ccccc1NC(=O)Nc1ccccc1C(=O)NCc1ccccc1 | -0.7 | -6.9 | -1.8 | 0.1 | -2.6 | 2.7 | x
Cc1ncc([N+](=O)[O-])n1CC(=O)Nc1ccc(Cl)cc1 | -0.7 | -3.1 | -0.5 | 2.1 | 0.7 | 47.1* | 50.9* | LYPLA2 ABPP=34.0
O=C(NC1CCCC1)c1cccc2c1C(=O)c1ccc(Cl)cc1S2(=O)=O | 0.3 | x | x | 0.3 | 0.9 | -0.3 | x
O=C(CSc1nnc(-c2ccccc2F)n1C1CC1)NCc1ccco1 | 1.4 | x | x | -3.9 | 6.2 | 6.0 | x
COc1ccc(N2CCN(C(=O)CCNS(=O)(=O)c3cc(Br)cnc3N)CC2)cc1 | 0.9 | 0.6 | 9.2 | -8.2 | -2.1 | 31.9* | 23.7
CC1(C)Cc2c(c(-c3ccccc3)[nH]c(=O)c2C#N)CS1 | -2.8 | 1.7 | -2.4 | 0.7 | -4.7 | -1.8 | x
COc1cc(C(=O)Oc2cccc(Nc3ncnc4ccccc34)c2)cc(OC)c1OC | -17.1 | -9.1 | -3.8 | 0.6 | -3.4 | -24.3 | x
O=[N+]([O-])c1ccc(Sc2cccc3cccnc23)cc1 | 1.1 | 2.6 | -5.5 | -1.7 | -0.8 | 27.6* | 25.7
Cc1sc2nc(CN3CCCC3)nc(N3CCN(S(=O)(=O)c4cccc(F)c4)CC3)c2c1C | -2.1 | x | x | 1.2 | 4.6 | 0.2 | x
Cn1c(=O)c2c(ncn2CC(=O)N/N=C/C(Br)=C/c2ccccc2)n(C)c1=O | -1.5 | 0.8 | 8.2 | -3.2 | -3.9 | 26.9* | 38.8*
COc1ccc(N2CCN(c3ncnc4c3nnn4Cc3ccccc3Cl)CC2)cc1 | 8.4 | 2.1 | 3.4 | 1.7 | -7.0 | 35.2* | 39.8*
CC(=O)OCCN1C(=O)c2cccc3cc([N+](=O)[O-])cc(c23)C1=O | -2.5 | -3.3 | 4.1 | 0.0 | -0.1 | 2.9 | x
COc1ccc(OC)c(NC(=O)COC(=O)[C@H](Cc2ccccc2)NC(=O)c2ccco2)c1 | x | x | x | -2.0 | x | x | x
CCOC(=O)c1ccc(NC(=S)N2CCCC2c2ccc(OC)c(OC)c2)cc1 (configuration not stated) | 0.3 | -5.1 | 4.4 | -0.7 | 2.6 | 30.3* | 25.3

Screens (PubChem)
